{
  "source": "paper PMC9928087",
  "about": "“Plasmids manipulate bacterial behaviour through translational regulatory crosstalk”",
  "key": {"RsmQ [1]": {"molecular_target": "T1, RsmQ (Pseudomonas fluorescens SBW25 plasmid …, UniProt UPI00015066B5 1-62)", "T1 sequence": "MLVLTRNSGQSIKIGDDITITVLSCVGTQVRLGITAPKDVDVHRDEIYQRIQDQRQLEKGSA", "assay": "SPR (ReDCaT); 100 nM protein; HBS-EP+ (10 mM HEPES, 150 mM NaCl, 3 mM EDTA, 0.05% v/v Tween 20, pH 7.4), 20 C, Biacore 8K, ReDCaT SA chip; high values mean tight binding", "settings": "protein: recombinant, tags: C-terminal TEV site + 6xHis, chain copies: 2"}, "RsmQ H43A": {"molecular_target": "T2, RsmQ H43A (Pseudomonas fluorescens SBW25 plasmid …, UniProt UPI00015066B5 1-62, H43A)", "T2 sequence": "T1 sequence with H43A", "assay": "SPR (ReDCaT); 100 nM protein; HBS-EP+ (10 mM HEPES, 150 mM NaCl, 3 mM EDTA, 0.05% v/v Tween 20, pH 7.4), 20 C, Biacore 8K, ReDCaT SA chip; high values mean tight binding", "settings": "protein: recombinant; tags: C-terminal TEV site + 6xHis; chain copies: 2; structured_DNA"}, "RsmQ R44A": {"molecular_target": "T3, RsmQ R44A (Pseudomonas fluorescens SBW25 plasmid …, UniProt UPI00015066B5 1-62, R44A)", "T3 sequence": "T1 sequence with R44A", "assay": "SPR (ReDCaT); 100 nM protein; HBS-EP+ (10 mM HEPES, 150 mM NaCl, 3 mM EDTA, 0.05% v/v Tween 20, pH 7.4), 20 C, Biacore 8K, ReDCaT SA chip; high values mean tight binding", "settings": "protein: recombinant; tags: C-terminal TEV site + 6xHis; chain copies: 2; structured_DNA"}, "RsmE": {"molecular_target": "T4, RsmE (Pseudomonas fluorescens SBW25, UniProt A0ACA7PAD1 1-74)", "T4 sequence": "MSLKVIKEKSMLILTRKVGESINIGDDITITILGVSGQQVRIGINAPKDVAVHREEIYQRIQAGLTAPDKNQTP", "assay": "SPR (ReDCaT); 100 nM protein; HBS-EP+ (10 mM HEPES, 150 mM NaCl, 3 mM EDTA, 0.05% v/v Tween 20, pH 7.4), 20 C, Biacore 8K, ReDCaT SA chip; high values mean tight binding", "settings": "protein: recombinant; tags: His tag (pET28a NdeI/XhoI); chain copies: 2; structured_DNA"}, "RsmQ [2]": {"molecular_target": "T1, RsmQ", "assay": "SPR (ReDCaT); 100 nM protein, run beside RsmE; HBS-EP+ (10 mM HEPES, 150 mM NaCl, 3 mM EDTA, 0.05% v/v Tween 20, pH 7.4), 20 C, Biacore 8K, ReDCaT SA chip; high values mean tight binding", "settings": "protein: recombinant; tags: C-terminal TEV site + 6xHis; chain copies: 2; structured_DNA"}, "RsmQ [3]": {"molecular_target": "T1, RsmQ", "assay": "SPR (ReDCaT); HBS-EP+ (10 mM HEPES, 150 mM NaCl, 3 mM EDTA, 0.05% v/v Tween 20, pH 7.4), 20 C, Biacore 8K, ReDCaT SA chip; high values mean tight binding", "settings": "protein: recombinant, tags: C-terminal TEV site + 6xHis, chain copies: 2"}},
  "note": "Changes are numbered by the printed parent chain.",
  "data": [
    {"sequence": "CCGCGCTCGGAAGCGCAAAC", "values": [
      {"measurement": "binding signal", "setting": "RsmQ [1]; structured_DNA", "result": "4.59 ± 0.514", "unit": "%Rmax"}
    ]},
    {"sequence": "CAGGACAGGACAGAGC", "values": [
      {"measurement": "binding signal", "setting": "RsmQ [1]; ssDNA", "result": "4.87 ± 0.902", "unit": "%Rmax"}
    ]},
    {"sequence": "CCGCGCCCGGAAGCGCAAAC", "values": [
      {"measurement": "binding signal", "setting": "RsmQ [1]; structured_DNA", "result": "7.21 ± 0.838", "unit": "%Rmax"}
    ]},
    {"sequence": "CCGCGCACGAAGCGCAAAC", "values": [
      {"measurement": "binding signal", "setting": "RsmQ [1]; structured_DNA", "result": "24.9 ± 0.641", "unit": "%Rmax"}
    ]},
    {"sequence": "CCGCGCCGGAAGCGCAGGAAC", "values": [
      {"measurement": "binding signal", "setting": "RsmQ [1]; structured_DNA", "result": "28.8 ± 0.617", "unit": "%Rmax"},
      {"measurement": "binding signal", "setting": "RsmQ H43A", "result": "12.8 ± 0.157", "unit": "%Rmax"},
      {"measurement": "binding signal", "setting": "RsmQ R44A", "result": "3.8 ± 0.253", "unit": "%Rmax"}
    ]},
    {"sequence": "CCGCGCAGGGAAGCGCAAAC", "values": [
      {"measurement": "binding signal", "setting": "RsmQ [1]; structured_DNA", "result": "106.2 ± 0.739", "unit": "%Rmax"},
      {"measurement": "binding signal", "setting": "RsmE", "result": "47.5 ± 0.0552", "unit": "%Rmax"},
      {"measurement": "binding signal", "setting": "RsmQ [2]", "result": "90.1 ± 4.07", "unit": "%Rmax"}
    ]},
    {"sequence": "GCCCTGTGTCCACGGATTGGCACAA", "values": [
      {"measurement": "binding signal", "setting": "RsmQ [3]; structured_DNA", "result": "82.5 ± 1.12", "unit": "%Rmax"}
    ]},
    {"sequence": "CAGGAAAGGACAGAGCACGGA", "values": [
      {"measurement": "binding signal", "setting": "RsmQ [1]; ssDNA", "result": "10.1 ± 0.715", "unit": "%Rmax"}
    ]},
    {"sequence": "CAAGGAGACAGAGCAACAGGA", "values": [
      {"measurement": "binding signal", "setting": "RsmQ [1]; ssDNA", "result": "3.14 ± 0.795", "unit": "%Rmax"}
    ]},
    {"sequence": "CCGCGCACGGAAGCGCAACGGAAC", "values": [
      {"measurement": "binding signal", "setting": "RsmQ [1]; structured_DNA", "result": "70 ± 0.746", "unit": "%Rmax"},
      {"measurement": "binding signal", "setting": "RsmQ H43A", "result": "51.14 ± 0.26", "unit": "%Rmax"},
      {"measurement": "binding signal", "setting": "RsmQ R44A", "result": "38.8 ± 0.461", "unit": "%Rmax"}
    ]},
    {"sequence": "TTCATCAGGATGATGAAAAGGAATAC", "values": [
      {"measurement": "binding signal", "setting": "RsmQ [3]; ssDNA", "result": "80.5 ± 1.97", "unit": "%Rmax"}
    ]},
    {"sequence": "CAGGAACGGACAGAGC", "values": [
      {"measurement": "binding signal", "setting": "RsmQ [1]; ssDNA", "result": "6.27 ± 1.5", "unit": "%Rmax"}
    ]},
    {"sequence": "GGAATACAGGGACTAGGGAAAAAAT", "values": [
      {"measurement": "binding signal", "setting": "RsmQ [3]; ssDNA", "result": "3.83 ± 1.08", "unit": "%Rmax"}
    ]},
    {"sequence": "CTGCCAGGATGGCGGAGTGAAATGG", "values": [
      {"measurement": "binding signal", "setting": "RsmQ [3]; ssDNA", "result": "16.2 ± 1.37", "unit": "%Rmax"}
    ]},
    {"sequence": "CCGCGCATGGAAGCGCAAAC", "values": [
      {"measurement": "binding signal", "setting": "RsmQ [1]; structured_DNA", "result": "113.5 ± 0.537", "unit": "%Rmax"},
      {"measurement": "binding signal", "setting": "RsmE", "result": "30.1 ± 0.204", "unit": "%Rmax"},
      {"measurement": "binding signal", "setting": "RsmQ [2]", "result": "107 ± 6.88", "unit": "%Rmax"}
    ]},
    {"sequence": "CCGCGCAGGAAGCGCAAAC", "values": [
      {"measurement": "binding signal", "setting": "RsmQ [1]; structured_DNA", "result": "94.4 ± 1.28", "unit": "%Rmax"},
      {"measurement": "binding signal", "setting": "RsmQ H43A", "result": "43.9 ± 0.798", "unit": "%Rmax"},
      {"measurement": "binding signal", "setting": "RsmQ R44A", "result": "22.1 ± 0.676", "unit": "%Rmax"},
      {"measurement": "binding signal", "setting": "RsmQ [2]", "result": "98.6 ± 6.21", "unit": "%Rmax"}
    ]},
    {"sequence": "GCAACAACACGGACACGTAGGATT", "values": [
      {"measurement": "binding signal", "setting": "RsmQ [3]; ssDNA", "result": "3.78 ± 1.57", "unit": "%Rmax"}
    ]},
    {"sequence": "ATGGACGTCGCGCAGGAAGCGCAAA", "values": [
      {"measurement": "binding signal", "setting": "RsmQ [3]; structured_DNA", "result": "83.5 ± 1.31", "unit": "%Rmax"}
    ]},
    {"sequence": "AATGTCGCAGGATGCGATTCATCAG", "values": [
      {"measurement": "binding signal", "setting": "RsmQ [3]; ssDNA", "result": "62.7 ± 2.27", "unit": "%Rmax"}
    ]},
    {"sequence": "CCATCAAGGAACGATGGTTCGAAGG", "values": [
      {"measurement": "binding signal", "setting": "RsmQ [3]; ssDNA", "result": "11.7 ± 0.382", "unit": "%Rmax"}
    ]},
    {"sequence": "CCGCGCACGGAAGCGCAAAC", "values": [
      {"measurement": "binding signal", "setting": "RsmQ [1]; structured_DNA", "result": "68.3 ± 0.752", "unit": "%Rmax"},
      {"measurement": "binding signal", "setting": "RsmQ H43A", "result": "50.72 ± 0.382", "unit": "%Rmax"},
      {"measurement": "binding signal", "setting": "RsmQ R44A", "result": "41.38 ± 0.372", "unit": "%Rmax"},
      {"measurement": "binding signal", "setting": "RsmE", "result": "-4.31 ± 0.212", "unit": "%Rmax"},
      {"measurement": "binding signal", "setting": "RsmQ [2]", "result": "49.1 ± 0.724", "unit": "%Rmax"}
    ]},
    {"sequence": "CCGCGCACTGAAGCGCAAAC", "values": [
      {"measurement": "binding signal", "setting": "RsmQ [1]; structured_DNA", "result": "1.69 ± 0.298", "unit": "%Rmax"}
    ]}
  ]
}
